# The supplement of paper PMC9262897, “Low-cost anti-mycobacterial drug discovery using engineered E. coli” (Nature Communications, 2022)
# Counter-ions that a name gives are not always drawn. ± gives the standard deviation of the averaged measurements.
# Key:
# Test in all cases: growth (OD600 after 10 h); higher = more growth (less inhibition)
# [1] = tested on: E. coli TESEC Alr+ wild-type control; conditions: compound 0.1 mM; raw OD600 reference: median of DMSO wells 0.241, cell-free background 0.041
# Procedure: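 TESEC Mtb Alr E. coli, or the Alr+ wild-type control, in 384-well plates with Prestwick library compounds at 0.1 mM and 1% DMSO, across arabinose induction levels of 1E3 to 1E7 nM. Growth is read as OD600 after 10 h at 37 °C in triplicate biological replicates.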
# E. coli TESEC Mtb Asd = conditions: compound 0.1 mM
# Procedure: (§1)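 TESEC E. coli strains in which the native enzyme is deleted and replaced by arabinose-inducible Mtb Asd, DapB, CysH or TrpD, each grown in its selective medium. Strains were screened against the Prestwick library at 0.1 mM and 1% DMSO in 384-well format at low and high arabinose induction. Growth is read as OD600 after 10 h in triplicate.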
# E. coli TESEC Mtb DapB = conditions: compound 0.1 mM
# Procedure: as §1
# [2] = tested on: E. coli TESEC Alr+ wild-type control; conditions: compound 0.1 mM; raw OD600 reference: median of DMSO wells 0.49, cell-free background 0.052
# Procedure: (§2)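 TESEC Mtb Alr E. coli (ΔaraC ΔtolC ΔentC Δalr ΔdadX, arabinose-inducible Mtb Alr) or the Alr+ wild-type control strain, grown in defined M9-fructose medium without D-alanine in 96-well plates with Prestwick library compounds at 0.1 mM and 1% DMSO. Low Alr induction is 0.1 µM arabinose and high induction is 10 mM arabinose.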
# E. coli TESEC Mtb Alr = conditions: compound 0.1 mM
# Procedure: as §2
# [3] = arabinose induction (level): High, raw OD600 reference: median of DMSO wells 0.331, cell-free background 0.041
# [4] = arabinose induction (level): Low, raw OD600 reference: median of DMSO wells 0.417, cell-free background 0.041
# [5] = arabinose induction (level): High, raw OD600 reference: median of DMSO wells […], cell-free background 0.041
# [6] = arabinose induction (level): Low, raw OD600 reference: median of DMSO wells 0.227, cell-free background 0.041
# [7] = arabinose 100 nM, raw OD600 reference: median of DMSO wells 0.413, cell-free background 0.052
# [8] = arabinose 10000000 nM, raw OD600 reference: median of DMSO wells […], cell-free background 0.052
SMILES,growth [1],growth (E. coli TESEC Mtb Asd; [3]),growth (E. coli TESEC Mtb Asd; [4]),growth (E. coli TESEC Mtb DapB; [5]),growth (E. coli TESEC Mtb DapB; [6]),growth [2],growth (E. coli TESEC Mtb Alr; [7]),growth (E. coli TESEC Mtb Alr; [8])
COc1ccc(CC(C)NCC(O)c2ccc(O)c(NC=O)c2)cc1 (configuration not stated) [Formoterol fumarate],0.235 ± 0.0095,0.251 ± 0.018,0.395 ± 0.057,0.212 ± 0.019,0.238 ± 0.025,0.501 ± 0.04,0.41363 ± 5.8e-05,0.306 ± 0.019
C[N+](C)(C)CCOC(N)=O [Carbachol],0.251 ± 0.0053,0.475 ± 0.0086,0.438 ± 0.051,0.194 ± 0.0084,0.26 ± 0.028,0.492 ± 0.011,0.409 ± 0.023,0.364 ± 0.014
Nc1nc2n[nH]nc2c(=O)[nH]1 [Azaguanine-8],0.21 ± 0.0092,0.397 ± 0.01,0.42 ± 0.044,0.235 ± 0.032,0.26 ± 0.084,0.3656 ± 0.0032,0.409 ± 0.026,0.245 ± 0.16
CN(C)CC/C=C1\c2ccccc2CSc2ccccc21 [Dosulepin hydrochloride],0.168 ± 0.0019,0.14 ± 0.0062,0.263 ± 0.0048,0.168 ± 0.015,0.202 ± 0.0032,0.425 ± 0.028,0.413 ± 0.013,0.308 ± 0.0073
CCN(CC)C(C)CN1c2ccccc2Sc2ccccc21 (configuration not stated) [Ethopropazine hydrochloride],0.17 ± 0.0058,0.156 ± 0.031,0.289 ± 0.03,0.2149 ± 0.0019,0.236 ± 0.015,0.469 ± 0.026,0.413 ± 0.0094,0.333 ± 0.014
CCC(=O)[C@@]1(C)[C@H](C)C[C@H]2[C@@H]3CCC4=CC(=O)C=C[C@]4(C)[C@H]3[C@@H](O)C[C@@]21C [Rimexolone],0.216 ± 0.0076,0.203 ± 0.03,0.41 ± 0.047,0.197 ± 0.0062,0.209 ± 0.026,0.459 ± 0.021,0.414 ± 0.019,0.365 ± 0.038
CCC(=O)OCC(=O)[C@@]1(OC(=O)CC)[C@@H](C)C[C@H]2[C@@H]3CCC4=CC(=O)C=C[C@]4(C)[C@@]3(Cl)[C@@H](O)C[C@@]21C [Beclomethasone dipropionate],0.216 ± 0.0072,0.246 ± 0.032,0.3 ± 0.031,0.22 ± 0.0053,0.248 ± 0.035,,0.442 ± 0.0072,0.247 ± 0.018
CC(C)(C(=O)O)c1ccc(C(O)CCCN2CCC(C(O)(c3ccccc3)c3ccccc3)CC2)cc1 (configuration not stated) [Fexofenadine HCl],0.228 ± 0.0075,0.235 ± 0.015,0.348 ± 0.069,0.201 ± 0.025,0.266 ± 0.036,,0.431 ± 0.0065,0.309 ± 0.013
O=C(O)c1cn(C2CC2)c2cc(N3CCNCC3)c(F)cc2c1=O [Ciprofloxacin hydrochloride monohydrate],0.0408 ± 0.00053,0.0484 ± 0.0012,0.0498 ± 0.001,,,0.0505 ± 0.0005,0.0528 ± 0.00085,0.0527 ± 0.0033
O=C1CCC(N2C(=O)c3ccccc3C2=O)C(=O)N1 (configuration not stated) [Thalidomide],0.248 ± 0.0061,0.392 ± 0.098,0.461 ± 0.035,0.189 ± 0.016,0.24 ± 0.052,,0.424 ± 0.0084,0.346 ± 0.0072
COc1cc2nc(N3CCN(C(=O)C4CCCO4)CC3)nc(N)c2cc1OC (configuration not stated) [Terazosin hydrochloride],0.208 ± 0.008,0.215 ± 0.012,0.431 ± 0.0086,0.222 ± 0.02,0.219 ± 0.012,,0.407 ± 0.01,0.259 ± 0.019
